Reference: ChEMBL document CHEMBL1201862, “PubChem BioAssay data set” (2004)
About 2,800 (5.1%) of roughly 55,000 sequences were called active. No stated cut-off is given here; in the data, active = GI50 up to about 1.1 µM and inactive = higher. These entries were drawn from the full list. Measured potencies and affinities stand elsewhere.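 Five concentrations, 48 hours, 96-well plates. GI50 is the concentration that inhibits growth by half.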

What follows are substances tested on SK-MEL-2 (assay: NCI tumour cell line growth inhibition, 48 h).

**Q.** With “[Bis(aminomethyl)pentamethylenesilane]tetrachloropaltinum(IV), CHEMBL2146204” as the substance, how does the GI50 read?
**A.** 5.71 µM

**Q.** With “[Bis(aminomethyl)dimethylsilane]tetrachloroplatinum(IV), CHEMBL2146190” as the substance, how does the GI50 read?
**A.** 19.1 µM

**Q.** For “[Bis(aminomethyl)tetramethylenesilane]dichloropaltinum(II), CHEMBL2146205”, which GI50 is on record?
**A.** 30.9 µM

**Q.** How did the GI50 turn out when “[Bis(aminomethyl)dimethylsilane]dichloroplatinum (II), CHEMBL2146201” was run?
**A.** 65.5 µM

**Q.** How did the GI50 turn out when “[Bis(aminomethyl)ethylmethylsilane]tetrachloroplatinum(IV), CHEMBL2146192” was run?
**A.** 5.5 µM

**Q.** How did the GI50 turn out when CISPLATIN, CHEMBL11359 was run?
**A.** 5.07 µM

**Q.** How did the GI50 turn out when “mu-(1,7-nanodiamine-N,N')bis-(cis-aminedichloroplatimum (II)), CHEMBL2146215” was run?
**A.** 38.9 µM

**Q.** How did the GI50 turn out when “[Bis(aminomethyl)tetramethylenesilane]tetrachloropaltinum(IV), CHEMBL2146189” was run?
**A.** 6.64 µM

**Q.** “[Bis(aminomethyl)diethylsilane]tetrachloroplatinum(IV), CHEMBL2146203” was tested. Which GI50 did it give?
**A.** 3.1 µM

**Q.** Which GI50 does the source give for “[Bis(aminomethyl)pentamethylenesilane]dichloropaltinum(II), CHEMBL2146202” here?
**A.** 7.57 µM

**Q.** Which GI50 does the source give for “cis-Bis[[(trimethylsilyl)methyl]amino]tetrachloroplatinum(IV), CHEMBL2146191” here?
**A.** 2.88 µM
